Measurements as given in PubChem BioAssay (Tox21).
A number with no mark means an inactive call. Records with an inconclusive call do not appear. Entries that show only a call come without a potency. Calls of active or inactive are those of the source. Unless noted, calls come from the whole dose curve; as a rule, active = well fitted curve in the direction sought with a large enough effect in the repeat runs; inconclusive = weak or mixed curves; inactive = no such curve, though single readings can be large; an effect the other way counts as inactive or inconclusive.

Key:
[1] = A CellTox Green Cytotoxicity Assay to monitor cytotoxicity in HepG2 cells - 8 hour (AID 1224890); note: nearly all actives have a fitted effect of over 45% in size
In short: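 HepG2 cells were seeded together with the CellTox Green dye at 600 cells/well, left 5 h at 37 C/5% CO2, then given compounds in DMSO. Fluorescence from dye bound to dead-cell DNA was read repeatedly over 40 h of treatment at 37 C.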

[2] = qHTS assay to identify small molecule antagonists of the estrogen receptor alpha (ER-alpha) signaling pathway using the BG1 cell line in the presence of 0.1 nM 17-beta-estradiol - cell viability counter screen (AID 1259241); note: nearly all actives have a fitted effect of over 40% in size
In short: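 Following 5 days in phenol red-free medium with charcoal-stripped serum, VM7Luc4E2 cells received test compounds alongside 0.1 nM 17beta-estradiol (final) at 37C for 22 hr. Live cells were then quantified via protease-substrate fluorescence.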

[3] = qHTS assay to identify small molecule antagonists of the androgen receptor (AR) signaling pathway using the MDA cell line in the presence of 0.5 nM R1881 - cell viability counter screen (AID 1259242); note: nearly all actives have a fitted effect of over 45% in size
In short: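 MDA-kb2 cells (human breast carcinoma, stably carrying MMTV-luciferase reporter) were exposed to compounds with 0.5 nM R1881 (final) for 16 hr at 37C, 0% CO2; viability then read as live-cell protease fluorescence (CellTiter-Fluor, 30 min) in the same wells.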

[4] = qHTS assay to identify small molecule HDAC inhibitors - cell viability counter screen (AID 1259365); note: series mostly up to about 92 µM; nearly all actives have a fitted effect of over 50% in size
In short: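 HCT-116 wild-type, overnight attachment; 2hr drug exposure, 37C; CellTiter-Glo luminescent ATP readout after 30min RT.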

[5] = qHTS assay to identify small molecule agonists of the sonic hedgehog signaling (Shh) pathway - cell viability counter screen (AID 1259366); note: nearly all actives have a fitted effect of over 50% in size
In short: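 Compounds in DMSO were pin-transferred onto 3T3 Gli1-Luc cells that had settled 4hr; plates then stood 24hr at 37C and 5% CO2. One hour before the end, CellTiter-Fluor was added and fluorescence recorded.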

[6] = qHTS assay to identify small molecule antagonists of the sonic hedgehog signaling (Shh) pathway - cell viability counter screen (AID 1259367); note: nearly all actives have a fitted effect of over 55% in size
In short: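 NIH/3T3-derived Gli1-Luc reporter cells (2,000 per well) rested 4 hr at 37 C, then received DMSO compounds plus conditioned medium. After 23 hr of treatment, CellTiter-Fluor was added for 1 hr at 37C and fluorescence read.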

[7] = qHTS assay to identify small molecule agonists of the sonic hedgehog signaling (Shh) pathway (AID 1259368; calls by dose curve; note: series mostly up to about 92 µM; nearly all actives have a fitted effect of over 15% in size)
In short: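 NIH/3T3-derived 3T3Gli1-Luc cells carrying a stably integrated Gli1 response element–firefly luciferase reporter were plated, left 4 hr at 37 C, then given compounds in DMSO for 24 hr. Luminescence was read 30 min after adding luciferase reagent.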

[8] = qHTS assay to identify small molecule antagonists of the sonic hedgehog signaling (Shh) pathway (AID 1259369; calls by dose curve; note: nearly all actives have a fitted effect of over 45% in size; note: potency is the fitted concentration of half-maximal effect)
In short: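 NIH/3T3-derived 3T3Gli1-Luc cells with stably integrated Gli1-Luc reporter were preincubated 4hr at 37 C, then given compounds in DMSO plus Shh conditioned medium and incubated 24hr. Firefly luciferase luminescence read after 30min reagent at room temperature.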

[9] = target: Estrogen receptor beta (Homo sapiens) (UniProt Q92731); assay: qHTS assay to identify small molecule agonists of the estrogen receptor beta (ER-beta) signaling pathway (AID 1259377; active = well fitted activation curve with a large enough effect in the signal ratio in the repeat runs, not every such curve was filed as active; the % refers to the signal ratio)
In short: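 qHTS in ER-beta-UAS-bla HEK293T cells: 6 hr settling, then 16 hr compound at 37C, then LiveBLAzer substrate 2 h at RT before fluorescence reading.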

[10] = target: Estrogen receptor beta (Homo sapiens) (UniProt Q92731); assay: qHTS assay to identify small molecule antagonists of the estrogen receptor beta (ER-beta) signaling pathway (AID 1259378; active = well fitted inhibition curve with a large enough effect in the signal ratio in the repeat runs, not every such curve was filed as active; the % refers to the signal ratio)
In short: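 ER-beta-UAS-bla HEK293T (GripTite) cells in 2% charcoal-stripped FBS medium were preincubated 6 hr at 37C, dosed with compound, then stimulated with 1 nM E2 (final) for 16 hr; beta-lactamase reporter read by B/G FRET fluorescence after 2 hr substrate loading.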

[11] = qHTS assay to identify small molecule agonists of the androgen receptor (AR) signaling pathway in the presence of an antagonist - cell viability counter screen (AID 1259379); note: series mostly up to about 92 µM; nearly all actives have a fitted effect of over 25% in size
In short: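 MDA-kb2 human breast carcinoma cells (stable MMTV-luciferase, AR/GR responsive) were seeded 3,000 cells/well, pre-incubated 5 hr at 37C without CO2, then given 3.0uM nilutamide and compounds at 15 concentrations for 16 hr. Viability was read by CellTiter-Fluor fluorescence.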

[12] = qHTS assay to identify small molecule agonists of the estrogen receptor beta (ER-beta) signaling pathway - cell viability counter screen (AID 1259380); note: nearly all actives have a fitted effect of over 30% in size; note: potency is the fitted concentration of half-maximal effect
In short: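 ER-beta-UAS-bla HEK293T cells in medium with 2% charcoal-stripped FBS were preincubated 6 hr at 37C, dosed with compound in DMSO for 16 hr, then after the bla read, CellTiter-Glo was added for 30 min at room temperature; luminescence recorded.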

[13] = qHTS assay to identify small molecule antagonists of the estrogen receptor beta (ER-beta) signaling pathway - cell viability counter screen (AID 1259382); note: nearly all actives have a fitted effect of over 55% in size; note: potency is the fitted concentration of half-maximal effect
In short: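 ER-beta-UAS-bla HEK293T cells (2,000/well, 2% charcoal-stripped FBS) were pre-incubated 6 hr at 37C, then given compound plus 1nM final 17-beta-estradiol for 16 hr. Viability was read in the same wells by CellTiter-Glo luminescence after 30 min at room temperature.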

[14] = target: Estrogen receptor (Homo sapiens) (UniProt P03372); assay: qHTS assay to identify small molecule agonists of the estrogen receptor alpha (ER-alpha) signaling pathway in the presence of an antagonist (AID 1259383; calls by dose curve; note: top concentration of the series differs between compounds; nearly all actives have a fitted effect of over 15% in size)
In short: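 VM7Luc4E2 cells (endogenous full-length ER-alpha, 4×ERE-luciferase) were precultured 5 days in phenol red-free medium with 10% charcoal-stripped FBS, given 10.0nM ICI-182,780 (final), then treated with compounds at 15 concentrations for 22hr at 37C; luminescence read with ONE-Glo.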

[15] = qHTS assay to identify small molecule agonists or antagonists of the thyroid stimulating hormone receptor (TSHR) signaling pathway - wild type cell line counter screen (AID 1259384; calls by dose curve)
In short: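 Wild-type HEK293 cells were plated 18 h at 37 C/5% CO2, pin-dosed with compound plus Ro20-1724 medium, held 30 min at room temperature, then given cAMP-d2 and anti-cAMP-cryptate; fluorescence was read after 1 h. Fifteen concentrations, triplicate.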

[16] = target: Estrogen receptor (Homo sapiens) (UniProt P03372); assay: qHTS assay to identify small molecule antagonists of the estrogen receptor alpha (ER-alpha) signaling pathway using the BG1 cell line in the presence of 0.1 nM 17-beta-estradiol (AID 1259244); note: nearly all actives have a fitted effect of over 50% in size
In short: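 VM7Luc4E2 cells (endogenous full-length ER-alpha, stable 4xERE-luciferase) were grown 5 days in phenol red-free medium with charcoal-stripped FBS, then exposed 22 h at 37C to compounds plus 0.1 nM (final) 17beta-estradiol; ONE-Glo luminescence read-out.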

[17] = qHTS assay to identify small molecule HDAC inhibitors (AID 1259364); note: top concentration of the series differs between compounds; nearly all actives have a fitted effect of over 45% in size
In short: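 Wild-type HCT-116 cells were plated overnight, exposed to compounds for 2 h at 37 °C, then given HDAC-Glo class I/II luminogenic reagent for 30 min at room temperature before luminescence was read.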

[18] = target: Androgen receptor (Homo sapiens) (UniProt P10275); assay: qHTS assay to identify small molecule antagonists of the androgen receptor (AR) signaling pathway using the MDA cell line in the presence of 0.5 nM R1881 (AID 1259243); note: nearly all actives have a fitted effect of over 50% in size; note: potency is the fitted concentration of half-maximal effect
In short: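 MDA-kb2 human breast carcinoma cells carrying an MMTV-luciferase reporter (AR- and GR-responsive) were plated, rested 5 hr at 37C, dosed with compounds, then stimulated with 0.5 nM R1881 (final) for 16 hr; luminescence was read after ONE-Glo.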

[19] = target: Androgen receptor (Homo sapiens) (UniProt P10275); assay: qHTS assay to identify small molecule agonists of the androgen receptor (AR) signaling pathway in the presence of an antagonist (AID 1259381; calls by dose curve; note: nearly all actives have a fitted effect of over 15% in size)
In short: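 MDA-kb2 human breast carcinoma cells carrying an MMTV-luciferase reporter (AR- and GR-responsive) were treated with compounds at 15 concentrations plus 3.0uM final nilutamide for 16hr at 37C without CO2; luminescence was read after ONE-Glo addition.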

Sequence of Androgen receptor (Homo sapiens) (P10275 whole entry, looked up): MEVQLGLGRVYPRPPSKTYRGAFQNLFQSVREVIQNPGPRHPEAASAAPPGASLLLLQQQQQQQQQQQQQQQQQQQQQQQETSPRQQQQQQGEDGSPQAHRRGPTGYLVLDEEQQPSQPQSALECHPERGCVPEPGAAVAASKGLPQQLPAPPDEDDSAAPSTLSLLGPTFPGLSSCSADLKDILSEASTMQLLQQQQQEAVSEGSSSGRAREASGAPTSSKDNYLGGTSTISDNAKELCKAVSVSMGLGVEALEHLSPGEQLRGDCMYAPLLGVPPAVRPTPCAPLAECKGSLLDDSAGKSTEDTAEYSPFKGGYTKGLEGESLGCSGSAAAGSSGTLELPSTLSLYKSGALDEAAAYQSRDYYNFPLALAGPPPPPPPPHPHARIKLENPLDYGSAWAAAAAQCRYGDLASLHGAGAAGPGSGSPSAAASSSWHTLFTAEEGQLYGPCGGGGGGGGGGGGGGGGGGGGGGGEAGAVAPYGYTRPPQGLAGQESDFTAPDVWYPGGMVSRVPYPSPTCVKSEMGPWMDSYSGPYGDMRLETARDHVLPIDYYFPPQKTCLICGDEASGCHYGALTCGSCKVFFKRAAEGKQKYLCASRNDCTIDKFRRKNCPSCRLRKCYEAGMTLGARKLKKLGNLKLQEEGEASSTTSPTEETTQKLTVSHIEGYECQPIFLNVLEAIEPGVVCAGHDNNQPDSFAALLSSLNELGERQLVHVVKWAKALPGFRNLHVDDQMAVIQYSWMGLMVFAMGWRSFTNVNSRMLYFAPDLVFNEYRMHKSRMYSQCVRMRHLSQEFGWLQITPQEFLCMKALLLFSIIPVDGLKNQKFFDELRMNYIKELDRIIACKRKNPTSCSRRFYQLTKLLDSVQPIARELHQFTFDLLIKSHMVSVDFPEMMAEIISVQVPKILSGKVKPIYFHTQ
Sequence of Estrogen receptor (Homo sapiens) (P03372 whole entry, looked up): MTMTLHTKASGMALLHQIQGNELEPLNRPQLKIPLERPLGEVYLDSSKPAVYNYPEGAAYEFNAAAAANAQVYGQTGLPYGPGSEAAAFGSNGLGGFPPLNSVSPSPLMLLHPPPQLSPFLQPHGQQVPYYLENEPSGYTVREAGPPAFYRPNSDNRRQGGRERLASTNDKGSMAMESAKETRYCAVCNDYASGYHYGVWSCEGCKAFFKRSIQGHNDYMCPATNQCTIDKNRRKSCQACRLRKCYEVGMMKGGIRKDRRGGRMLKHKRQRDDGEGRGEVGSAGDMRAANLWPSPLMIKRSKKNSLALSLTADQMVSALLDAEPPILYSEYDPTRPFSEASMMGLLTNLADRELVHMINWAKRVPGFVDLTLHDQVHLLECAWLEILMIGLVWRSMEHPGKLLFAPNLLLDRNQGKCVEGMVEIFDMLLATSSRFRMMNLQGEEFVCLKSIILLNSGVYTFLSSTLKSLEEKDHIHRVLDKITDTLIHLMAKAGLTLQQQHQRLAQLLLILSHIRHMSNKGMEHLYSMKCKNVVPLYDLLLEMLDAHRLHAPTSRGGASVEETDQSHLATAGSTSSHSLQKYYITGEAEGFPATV
Sequence of Estrogen receptor beta (Homo sapiens) (Q92731 whole entry, looked up): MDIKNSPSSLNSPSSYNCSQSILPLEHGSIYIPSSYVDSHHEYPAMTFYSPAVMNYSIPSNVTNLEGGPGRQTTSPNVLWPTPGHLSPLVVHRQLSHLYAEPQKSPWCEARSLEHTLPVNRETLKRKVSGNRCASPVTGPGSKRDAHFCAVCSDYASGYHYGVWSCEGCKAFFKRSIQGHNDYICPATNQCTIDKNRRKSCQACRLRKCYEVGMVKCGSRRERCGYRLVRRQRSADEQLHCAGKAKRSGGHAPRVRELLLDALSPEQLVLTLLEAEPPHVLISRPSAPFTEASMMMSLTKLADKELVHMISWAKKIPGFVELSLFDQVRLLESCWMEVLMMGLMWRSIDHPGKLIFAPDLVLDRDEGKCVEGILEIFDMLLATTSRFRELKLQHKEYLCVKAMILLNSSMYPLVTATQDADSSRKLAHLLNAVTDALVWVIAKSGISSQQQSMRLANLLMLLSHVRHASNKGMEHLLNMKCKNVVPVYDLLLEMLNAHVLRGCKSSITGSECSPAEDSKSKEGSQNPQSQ

SMILES | Potency [1] | Potency [2] | Potency [3] | Potency [4] | Potency [5] | Potency [6] | Potency [7] | Potency [8] | Potency [9] | Potency [10] | Potency [11] | Potency [12] | Potency [13] | Potency [14] | Potency [15] | Potency [16] | Potency [17] | Potency [18] | Potency [19]
CC(C)COC(=O)COc1cc(Cl)c(Cl)cc1Cl | inactive | inactive | inactive | inactive | inactive | inactive | inactive | inactive | inactive | inactive | inactive | inactive | inactive | inactive | inactive |  |  |  | 
CC1=C2[C@@H]([C@H](C)CC[C@H]2/C=C(\C)C(=O)O)[C@H](O)C1 | inactive | inactive |  | inactive | inactive | inactive | inactive |  | inactive | inactive | inactive | inactive | inactive | inactive | inactive | inactive | inactive |  | 
CNS(=O)(=O)c1cc(C(=O)N2CCC(CCN3C4CCC3CC(n3c(C)nc5ccccc53)C4)(c3cccc(F)c3)CC2)c(Cl)cc1F (configuration not stated) | inactive | inactive |  | inactive |  | inactive | inactive | 15.4 µM (active) |  |  |  | 5.45 µM (active) | 7.7 µM (active) |  | inactive |  | inactive | 24.3 µM (active) | inactive
BrC(Br)C(Br)Br | inactive | inactive |  | inactive | inactive | inactive | inactive | inactive |  |  | inactive | inactive | inactive | inactive | inactive |  | inactive | inactive | inactive
COc1ccc(N)c([N+](=O)[O-])c1 | inactive | inactive | inactive | inactive | inactive |  | inactive | inactive | inactive | inactive |  | inactive | inactive |  | inactive |  |  |  | 
CC(C)C(O)C(C)(C)CO (configuration not stated) | inactive | inactive | inactive | inactive | inactive | inactive | inactive | inactive |  |  |  |  | inactive | inactive | inactive |  |  |  | 
COc1ccc(-c2cc(C(F)F)nn2-c2ccc(S(N)(=O)=O)cc2)cc1F | inactive | inactive | inactive | inactive | inactive | inactive | inactive |  | inactive | inactive | inactive | inactive | inactive | inactive |  |  |  |  | 
CCCCCCOC(=O)CCCCC | inactive | inactive | inactive | inactive | inactive | inactive | inactive | inactive | inactive | inactive | inactive | inactive | inactive |  | inactive |  |  |  | 
